HPGD block – blocks human HPGD enzyme activity; P15428; purified HPGD, NADH fluorescence kinetic, PGE2 substrate; Potency, µM, for the others: top-dose activity change, negative = inhibition, hits mostly inhibitors; actives 4.3% (n = 150,000); also: potency is read from the fitted curve at half-maximal effect
Target sequence (P15428 whole entry, looked up): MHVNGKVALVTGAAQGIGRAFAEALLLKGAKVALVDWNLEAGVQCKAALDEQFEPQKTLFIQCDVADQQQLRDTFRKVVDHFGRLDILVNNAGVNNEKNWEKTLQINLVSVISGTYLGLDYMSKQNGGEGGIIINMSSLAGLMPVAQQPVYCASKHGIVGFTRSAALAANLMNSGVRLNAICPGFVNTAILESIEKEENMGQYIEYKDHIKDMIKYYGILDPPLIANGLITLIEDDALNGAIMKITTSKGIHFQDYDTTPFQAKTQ
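20 nM HPGD preincubated 15 min at room temperature with compound in 50 mM Tris-HCl pH 8, 0.01% Tween 20. Started with 1 mM NAD+ and 30 uM prostaglandin E2; NADH fluorescence (360/450 nm) read 5 times over 30-s intervals, last minus first.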
ALDH1A1 inh – blocks purified human ALDH1A1 activity | P00352 | actives 7.3% (n = 220,000) | Purified ALDH1A1, NADH fluorescence, propionaldehyde substrate | Potency, µM (top dose mostly 75.3 µM), for the others: at the highest dose activity, negative = inhibition, actives largely listed as inhibitors;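 also: potency is read from the fitted curve at half-maximal effect; plate controls were no enzyme wells and a reference inhibitor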
IMPase cell inh – membrane-permeable compound that blocks inositol monophosphatase. P97697. 120,000 tested, under 10 active. CHO-M1 cells, IP1 accumulation, HTRF TR-FRET ratio. inhibition (IP1 accumulation), % at 46.1 µM; active = well fitted curve in the direction sought with a large enough effect in the signal ratio, not every such curve was filed as active; inconclusive = small, poorly fitted or top-dose-only effect, or a change in a side signal; inactive = no such curve, though single readings can be large or run the other way; the % refers to the signal ratio;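 also: cells stimulated with carbachol in lithium chloride buffer; plate controls were DMSO basal wells for no effect and reference inhibitor wells for full effect; higher means more IMPase inhibition seen as more IP1 and lower FRET ratio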
Target sequence (P97697 whole entry, looked up): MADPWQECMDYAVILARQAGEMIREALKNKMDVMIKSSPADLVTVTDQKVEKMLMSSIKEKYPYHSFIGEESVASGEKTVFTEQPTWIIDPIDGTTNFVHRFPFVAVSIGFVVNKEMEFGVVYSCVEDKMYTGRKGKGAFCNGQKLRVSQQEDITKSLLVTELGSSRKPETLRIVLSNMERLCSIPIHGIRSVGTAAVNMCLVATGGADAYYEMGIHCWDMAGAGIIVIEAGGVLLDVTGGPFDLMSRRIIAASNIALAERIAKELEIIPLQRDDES
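CHO-M1 cells (CHO stably expressing M1 receptor), compound up to 46 uM final, stimulated with carbachol (50 uM as added) in buffer with 50mM LiCl, pH 7.4, 30 min at 37C. Cytosolic IP1 read by TR-FRET; AC50 from Hill fits.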
Active calls of the source: *; ? = inconclusive; . = no result given; [ ] = another dose, or the depositor's remark. An excerpt weighted towards active compounds, which were near 9% of everything screened. Unless noted, calls follow the shape of the dose curve; as a rule, active = well fitted inhibition curve with a large enough effect (not every such curve was filed as active); inconclusive = small, poorly fitted or top-dose-only effect, or another doubt; inactive = no such curve, though single readings can be large or run the other way. Unless noted, % is scaled to controls: 0 for no effect and ±100 for the full control effect.

SMILES	HPGD block	ALDH1A1 inh	IMPase cell inh
CCC(=O)NC(=S)Nc1cccc(Cl)c1N1CCCCC1	-9%	?	3
CC1=CC(=O)C(C(C)C)=C/C1=N/OC(=O)c1cccc([N+](=O)[O-])c1	?	?	6
COc1ccc(Cn2nnnc2C(c2cc3cc(C)ccc3[nH]c2=O)N2CCOCC2)cc1 (stereo not given)	?	?	-7
N#CCCN(Cc1ccccc1)C(=S)Nc1ccccc1	-14%	6%	.
O=C(CN1CCN(c2ccc(F)cc2)CC1)c1ccc2c(c1)OCO2	-2%	8.9µM*	2
O=C(NN=C1CCCC1)c1sc2ccccc2c1Cl	.	16µM*	.
CC(C)CNC(=O)c1nc(-c2ccccc2)n(-c2ccccc2)n1	-2%	13µM*	5
CC1CN(C2CCN(C(=O)COc3ccc(Cl)cc3)CC2)CC(C)O1 (stereo not given)	-2%	13µM*	4
COc1ccc(C(=O)N2CCC[C@@]3(CCN(Cc4cc(C(F)(F)F)cc(C(F)(F)F)c4)C3)C2)cc1	-4%	7%	.
CC1=C(C(N)=O)C(c2ccc(Cl)cc2Cl)n2ncnc2N1 (stereo not given)	-3%	7%	-7
COC(=O)C1=NNCC12CC(=O)N(c1ccc(Br)cc1)C2=O (stereo not given)	-3%	-7%	.
CCc1ccccc1NC(=O)N[C@H](C(=O)O)C(C)CC (stereo not given in full)	-4%	-5%	-7
Cc1ccc(C(=O)O)cc1Nc1nc2ccccc2n2nnnc12	.	.	13
COc1ccccc1Nc1nc2c(s1)CCC2	?	18µM*	7
O=C1NC2=C(C(=O)c3ccccc32)C(c2ccccc2)N1 (stereo not given)	-24%	16µM*	0
N#Cc1c(Cl)nc(N/N=C/c2ccccc2)c(Cl)c1Cl	?	-4%	.
CCOC(=O)C1CCN(C(=O)CSc2ccc(Cl)cc2)CC1	-7%	-1%	-2
CC(C)(C)C1CCC2(CC1)NC(=S)N(c1ccccc1)N2 (stereo not given)	11µM*	?	-7
COCCN(Cc1ccccc1)C(=S)Nc1ccc(Cl)cc1	.	0%	.
O=[N+]([O-])c1ccc(N2CCCCCC2)c(S(=O)(=O)N2CCCCC2)c1	-13%	25µM*	9
CCOC(=O)CSc1nnc(-c2cccnc2)o1	-14%	13%	2
O=C1NC(=Nc2ccc(Cl)cc2)/C(=C/c2ccco2)S1	-12%	?	.
CCOC(=O)c1c(N)sc(=S)c2c1CCC2	?	32µM*	6
CC1CCCN(S(=O)(=O)c2ccc(NC(=O)Cn3nnc(-c4ccccc4F)n3)cc2)C1 (stereo not given)	-6%	?	-5
Cn1ccc(C(=O)N2CCCc3ccccc32)n1	2%	13%	0
SMILES	HPGD block	ALDH1A1 inh	IMPase cell inh
Cc1cccc(CSc2nc3c(c(-c4cccs4)c2C#N)CN(C)CC3)c1	-5%	?	.
Cc1cc(NC(=O)CCOc2ccc(F)cc2)no1	.	0.71µM*	.
COc1ccc(C2CC(=O)c3cnc(NC(=O)c4ccccc4)nc3C2)c(OC)c1 (stereo not given)	-8%	4%	10
Cc1ccc(NC(=O)NCCN2C(=O)C3C4C=CC(C4)C3C2=O)cc1 (stereo not given)	-17%	10µM*	-1
O=[N+]([O-])c1ccc(Sc2ccccc2)nc1	-5%	-8%	.
COc1cc(OC)c(C2Nc3c(C)cccc3-c3cc(C)nn32)cc1OC (stereo not given)	.	.	2
Cc1cc(NC(=O)COc2c(C)cccc2C)no1	.	7%	.
CNC(=O)[C@H](C)/C=C/C(NC(=O)OCc1ccccc1)c1ccc(C(=O)OC)cc1 (stereo not given in full)	-5%	?	.
O=C1OCCC1Sc1nnnn1-c1ccccc1 (stereo not given)	-12%	?	5
Cc1nn(-c2ccccc2)c(C)c1NC(=O)c1cccs1	-9%	3%	1
Cc1occc1-c1nnc(SCCCC(=O)c2ccc(F)cc2)n1C	-14%	?	2
CCN(CC)C(=O)CCCOc1ccc(Cl)cc1Cl	25µM*	-2%	4
COC(=O)/C=C1\SC(N)=NC1=O	.	-1%	.
CCOC(=O)c1c(NC(=O)C2C3C=CC(CC3)C2C(=O)O)sc(C)c1CC (stereo not given)	-16%	-1%	.
O=C(CCN1CCOCC1)c1ccccc1	-23%	0.32µM*	9
Cc1cccc(OC2(c3ccccc3)OC(=O)c3ccccc32)c1C (stereo not given)	-20%	7%	9
CCN1C(c2ccccc2)=C(c2ccccc2)S/C1=C/C=C1\SC(=S)N(C)C1=O	-7%	?	5
COC(=O)c1ccccc1NC(=O)Cn1c(CCC(=O)O)ccc1-c1cccs1	-7%	?	-2
O=C(Nc1ccc(F)c(Cl)c1)C1CCN(C(=O)c2ccc(F)cc2)CC1	.	.	4
Cc1ccc(S(=O)(=O)Nc2cccc(NC(=O)CN3CCCCC3)c2)cc1	-17%	?	-3
COc1c(CC(=O)c2cc3c(cc2O)OC(C)(C)C(O)C3)ccc2c1C=CC(C)(C)O2 (stereo not given)	-24%	?	.
COc1cc(/C=N/NC(=O)CN2CCCCC2)ccc1OCc1ccc(Br)cc1	-19%	3%	.
CC1(O)N(CCC(=O)Nc2cccc(F)c2)C(=O)OC12CCCCC2 (stereo not given)	.	-6%	.
CCOC(=O)CNC(=O)CSc1nc(-c2ccccc2)ns1	.	25µM*	.
CN(C)c1ccc(-c2nc(N3CCNCC3)c3ccccc3n2)cc1	-18%	-15%	.
SMILES	HPGD block	ALDH1A1 inh	IMPase cell inh
CC1=NOC(=O)/C1=C\c1ccc(-c2ccc(Cl)cc2Cl)o1	1.8µM*	10µM*	-6
Cc1ccc(-c2nc3ccc(Cl)cc3n2OC(C)C(=O)O)cc1 (stereo not given)	.	1%	.
CCOC(=O)N1CCN(C(=O)CSc2nc(-c3cccc(C)c3)ns2)CC1	?	?	1
CC1=C(C(=O)OC2CCCC2)C(c2ccc(Cl)cc2)CC(=O)N1 (stereo not given)	.	.	1
Cc1cc(NC(=O)c2ccc3c(c2)OCCO3)ccc1NC(=O)c1ccco1	.	-3%	.
c1ccc(OCc2nn3c(C4CCCCC4)nnc3s2)cc1	-23%	?	7
N#CC1=C(SCC(N)=O)NC(=O)CC1c1ccccc1Cl (stereo not given)	-4%	20µM*	5
CCC(C)Sc1nc2c(c(=O)[nH]c(=O)n2C)n1Cc1ccccc1Cl (stereo not given)	-7%	1.3µM*	4
COc1ccc(C(=O)NCCCN2CCCC2=O)cc1	-12%	-1%	-3
O=C(CC(c1ccccc1)c1ccccc1O)NCCN1CCOCC1 (stereo not given)	-10%	14%	-6
CCOc1ccc(S(=O)(=O)N/N=C(\C)c2ccc(OC)cc2OC)cc1	.	22µM*	.
COc1ccc(Cl)cc1NC(=O)C(=O)N/N=C/c1cc(C)n(-c2ccc(C)cc2)c1C	-28%	?	-1
CCOC(=O)c1c(NC(=O)c2cnn3c2NC(c2cccc(OC)c2)CC3C(F)(F)F)sc2c1CCCC2 (stereo not given)	?	-10%	.

Assay outcomes (PubChem BioAssay)
